# Out of some 310,000 compounds screened, about 14,000 (4.5%) showed an effect of 50% or more. Effects have a minus sign here. For the sample, strong results were picked, then their nearest neighbours and some compounds at random.
# Molecular target: human ether-à-go-go-related gene (hERG) potassium channel (human, UniProt Q12809)
# Assay: primary screen, population patch clamp on CHO cells stably expressing hERG; higher = less effect of the substance
# 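Also: peak tail current of the secondary pulse compared with the same well before compound.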
# human ether-à-go-go-related gene (hERG) potassium channel, sequence (Q12809 whole entry, looked up): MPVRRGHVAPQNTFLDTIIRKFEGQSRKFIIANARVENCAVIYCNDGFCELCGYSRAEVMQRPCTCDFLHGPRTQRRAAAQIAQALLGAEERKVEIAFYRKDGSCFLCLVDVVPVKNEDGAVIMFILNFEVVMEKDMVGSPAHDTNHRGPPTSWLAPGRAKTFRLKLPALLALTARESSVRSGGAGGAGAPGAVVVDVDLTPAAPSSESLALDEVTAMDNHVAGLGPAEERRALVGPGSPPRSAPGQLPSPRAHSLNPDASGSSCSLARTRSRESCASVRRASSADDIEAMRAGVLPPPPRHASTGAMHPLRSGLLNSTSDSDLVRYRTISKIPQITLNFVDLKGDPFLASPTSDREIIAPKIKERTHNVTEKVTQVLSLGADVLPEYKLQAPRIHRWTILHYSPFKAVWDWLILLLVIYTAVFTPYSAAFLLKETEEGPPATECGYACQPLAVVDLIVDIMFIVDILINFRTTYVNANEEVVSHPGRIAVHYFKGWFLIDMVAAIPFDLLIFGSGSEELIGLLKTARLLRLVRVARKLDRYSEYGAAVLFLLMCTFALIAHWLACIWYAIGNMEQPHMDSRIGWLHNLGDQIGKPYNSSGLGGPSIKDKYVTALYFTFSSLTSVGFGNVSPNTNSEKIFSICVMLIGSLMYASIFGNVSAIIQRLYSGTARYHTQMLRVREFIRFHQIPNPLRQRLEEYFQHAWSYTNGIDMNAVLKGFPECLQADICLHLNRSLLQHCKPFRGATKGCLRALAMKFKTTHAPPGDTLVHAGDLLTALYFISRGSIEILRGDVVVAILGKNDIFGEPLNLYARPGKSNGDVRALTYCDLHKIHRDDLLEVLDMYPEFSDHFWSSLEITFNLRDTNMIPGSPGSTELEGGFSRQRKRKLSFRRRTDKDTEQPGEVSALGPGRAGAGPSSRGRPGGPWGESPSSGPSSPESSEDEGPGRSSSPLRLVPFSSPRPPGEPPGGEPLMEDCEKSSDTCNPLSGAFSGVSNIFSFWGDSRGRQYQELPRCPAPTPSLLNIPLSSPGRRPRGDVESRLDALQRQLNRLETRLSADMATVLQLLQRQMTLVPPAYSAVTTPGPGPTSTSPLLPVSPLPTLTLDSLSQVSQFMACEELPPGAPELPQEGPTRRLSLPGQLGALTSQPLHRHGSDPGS
row,Compound,"hERG current change (%, negative = inhibition) at 10uM [%]"
1,Cc1cc(NC(=O)c2ccc(S(=O)(=O)N(C)CC3CCCO3)cc2)no1 (centres unmarked),2.09
2,CCNS(=O)(=O)c1cc(-c2nnc(OC)c3ccccc23)ccc1C,-37.3
3,COc1ccccc1NC(=O)CN1CCN(CC(=O)Nc2ccc3c(c2)OCCO3)CC1,-34.4
4,O=C(N/N=C(\c1ccccc1)c1cccnc1)c1cccc(F)c1,-61.5
5,CCn1cc(C(=O)N2CC(C)CC(C)C2)c(=O)c2cc(S(=O)(=O)N(C)C)ccc21 (centres unmarked),-8.98
6,O=C(NCCc1ccccc1)c1ccc2c(c1)OCCCO2,17.4
7,CN(C)C=O.COc1ccccc1NC(=O)C1=C(C)NC(=O)NC1c1ccccc1[N+](=O)[O-] (centres unmarked),7.42
8,COc1cccc(-c2cccc(NC(=O)C3CCN(Cc4nccs4)CC3)c2)c1,-37.1
9,C=CCN1C(=Nc2cccnc2)SCC1(O)c1ccc(C)cc1 (centres unmarked),4.64
10,CCCCOC(=O)c1ccc(NC(=O)CSCc2n[nH]c(=O)[nH]2)cc1,1.91
11,CN(C)S(=O)(=O)c1ccc2c(c1)c(=O)c(C(=O)NCCCN1CCCCCC1)cn2C,-4.72
12,CCCNC(=O)c1nc2ncc(Br)cn2n1,-31.1
13,O=C(NNC(=O)C1COc2ccccc2O1)c1cccc([N+](=O)[O-])c1 (centres unmarked),-7.35
14,O=C(NC(Cc1ccccc1)C(=O)O)/C(=C/c1ccc([N+](=O)[O-])cc1)NC(=O)c1ccc(Br)o1 (centres unmarked),11.5
15,Cc1cccc(-n2nc(C(=O)c3ccco3)cc(-c3nc4ccccc4[nH]3)c2=N)c1,-65.7
16,COc1cccc(Cn2c(Oc3cccc(C)c3)nc3c2c(=O)n(C)c(=O)n3C)c1,-9.7

row,Compound,"hERG current change (%, negative = inhibition) at 10uM [%]"
1,O=C(Nc1ncc(S(=O)(=O)c2ccc([N+](=O)[O-])cc2)s1)c1cccnc1,-2.29
2,NC(=O)c1ccccc1NC(=O)Nc1cccc(Cl)c1,-8.62
3,COC(=O)c1ccc(Oc2coc3cc(OCc4cnn(-c5ccccc5)c4)ccc3c2=O)cc1,7.07
4,CCOC(=O)C1CCCN(C(=O)Cn2cccc2C(=O)c2ccccc2)C1 (centres unmarked),-11.5
5,CCCCOc1ccccc1C(=O)NCCCCCC(=O)O,10.3
6,N#CC1=C(SCC(=O)c2cc3ccccc3oc2=O)NC(=O)C(C#N)C12CCCC2 (centres unmarked),-54.5
7,Cc1cccc(OCC(O)CN2C(C)(C)CC(O)CC2(C)C)c1C (centres unmarked),-51.3
8,COc1ccccc1C(=O)C1CCCN(Cc2ccc3c(c2)OCCO3)C1 (centres unmarked),-40.5
9,COc1ccc(S(=O)(=O)NCC(c2cccnc2)N2CCN(Cc3ccccc3)CC2)cc1C (centres unmarked),-79.6
10,O=S(=O)(c1ccccc1)N(CC(O)CN1CCOCC1)c1ccccc1 (centres unmarked),18.6
11,Cc1cc(C)cc(OCC(=O)OCC(=O)NCc2ccco2)c1,4.8
12,COc1ccc(CNCC(O)(c2ccc(Cl)cc2)c2ccc(Cl)cc2)cc1OC,-30.9
13,CCC1CCCCN1C(=O)c1ccc2c(c1)C(=O)N(c1ccc(C)cc1)C2=O (centres unmarked),-8.83
14,CCOC(=O)N1CCN(CCC(=O)c2ccc(Br)cc2)CC1.Cl,-64.6
15,O=C(NC(=S)Nc1ccc(CN2CCCCC2)cc1)c1cccc(OCc2ccccc2)c1,-5.83
16,CCOc1ccc(C(=O)CCC(=O)N2CCN(S(=O)(=O)c3cccc(F)c3)CC2)cc1,-30.7

# Reference: paper PMC4336329 (PLoS ONE, 2015)
